In PubChem BioAssay (NCATS):
Where “and” joins values, the source holds several entries; their conditions need not be identical. Identical values can stand only once. Unmarked numbers belong to inactive results. Results filed as inconclusive are left out. A call without a number means that no potency is given here. Calls of active or inactive are those of the source. Unless noted, calls come from the whole dose curve; as a rule, active = well fitted curve in the direction sought with a large enough effect in the repeat runs; inconclusive = weak or mixed curves; inactive = no such curve, though single readings can be large; an effect the other way counts as inactive or inconclusive.

Columns and labels:
[1] = target: Tyrosine-protein kinase Yes (Homo sapiens) (UniProt P07947); assay: qHTS for small molecule inhibitors of Yes1 kinase: Primary Screen (AID 686947; active = well fitted curve in the direction sought with a large enough effect; an effect the other way counts as inactive or inconclusive; note: nearly all actives have a fitted effect of over 60% in size; note: potency is the fitted concentration of half-maximal effect)
Chain of Tyrosine-protein kinase Yes (Homo sapiens) (P07947 whole entry, looked up): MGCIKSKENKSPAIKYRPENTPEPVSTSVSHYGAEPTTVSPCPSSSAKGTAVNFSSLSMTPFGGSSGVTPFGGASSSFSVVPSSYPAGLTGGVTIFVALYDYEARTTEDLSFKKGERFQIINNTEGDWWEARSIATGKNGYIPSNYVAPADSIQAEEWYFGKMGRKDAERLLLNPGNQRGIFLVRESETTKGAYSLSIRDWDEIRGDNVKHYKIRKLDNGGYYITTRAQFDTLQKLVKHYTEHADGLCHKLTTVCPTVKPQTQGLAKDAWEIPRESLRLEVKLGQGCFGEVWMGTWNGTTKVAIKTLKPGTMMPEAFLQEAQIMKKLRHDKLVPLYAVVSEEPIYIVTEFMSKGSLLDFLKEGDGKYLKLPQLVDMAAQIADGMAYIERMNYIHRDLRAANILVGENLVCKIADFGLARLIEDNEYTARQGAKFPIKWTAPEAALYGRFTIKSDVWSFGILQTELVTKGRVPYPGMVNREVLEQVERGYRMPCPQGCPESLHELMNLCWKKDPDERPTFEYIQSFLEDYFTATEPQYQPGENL
Outline: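 ADP-Glo luminescence reports ADP formed by 4 nM Yes1 phosphorylating poly(E4Y) (0.3 mg/mL) with 0.1 mM ATP for 60 min at room temperature, following 20 min compound preincubation; normalised between DMSO wells with and without enzyme.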

[2] = qHTS for small molecule inhibitors of Yes1 kinase: Counter Assay (AID 686950; active = well fitted curve in the direction sought with a large enough effect; an effect the other way counts as inactive or inconclusive;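 note: no kinase present so only ADP-Glo detection of a fixed ADP amount is tested; luminescence from ADP-Glo reporting ADP in a fixed ATP and ADP mixture; series mostly up to about 77 µM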)
Outline: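 ADP-Glo luminescence read after a 60 min room-temperature incubation of compound with an ATP/ADP mix (0.08 mM/0.02 mM) and no kinase, following a 20 min compound preincubation. Signal scaled between ATP+ADP (max) and 0.1 mM ATP-only (min) wells; Tris pH 7.5, Mg2+, DTT.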

[3] = qHTS assay for small molecule agonists of the antioxidant response element (ARE) signaling pathway measured by Nrf2-dependant transcriptional activity (AID 720636);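 note: HepG2 cells with an ARE-driven luciferase reporter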
Outline: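 In HepG2 cells engineered with an Nrf2-responsive luciferase gene, ARE induction was quantified as luminescence after 16 hr compound treatment at 37 C.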

[4] = qHTS assay for small molecule agonists of the antioxidant response element (ARE) signaling pathway measured by Nrf2-dependant transcriptional activity - cell viability counter screen (AID 720653); settings: ARE-bla HepG2 viability, CellTiter-Glo ATP luminescence, 16 h; active compounds read low
Outline: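 Cytotoxicity counter screen: intracellular ATP quantified by CellTiter-Glo luminescence in the same ARE-bla HepG2 plates, after 16 h compound exposure and a 2 h beta-lactamase substrate step.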

[5] = qHTS assay for small molecule antagonists of the retinoid-related orphan receptor gamma (ROR-gamma) signaling pathway - cell viability counter screen (AID 720652);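 note: CHO reporter cells with doxycycline-induced ROR-gamma expression; series mostly up to about 92 µM; compound exposure lasted 16 hr before ATP read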
Outline: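 Cytotoxicity counter screen: intracellular ATP (CellTiter-Glo luminescence) measured in the doxycycline-induced CHO RORE-luciferase reporter line after 16 hr compound exposure at 37 C, 5% CO2.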

[6] = target: Nuclear receptor ROR-gamma (Homo sapiens) (UniProt P51449); assay: qHTS assay for small molecule antagonists of the retinoid-related orphan receptor gamma (ROR-gamma) signaling pathway (AID 651802; active = well fitted curve in the direction sought with a large enough effect; an effect the other way counts as inactive or inconclusive;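 note: CHO cells with doxycycline-induced ROR-gamma expression; luciferase reporter luminescence driven by ROR response element; series mostly up to about 92 µM; nearly all actives have a fitted effect of over 60% in size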)
Chain of Nuclear receptor ROR-gamma (Homo sapiens) (P51449 whole entry, looked up): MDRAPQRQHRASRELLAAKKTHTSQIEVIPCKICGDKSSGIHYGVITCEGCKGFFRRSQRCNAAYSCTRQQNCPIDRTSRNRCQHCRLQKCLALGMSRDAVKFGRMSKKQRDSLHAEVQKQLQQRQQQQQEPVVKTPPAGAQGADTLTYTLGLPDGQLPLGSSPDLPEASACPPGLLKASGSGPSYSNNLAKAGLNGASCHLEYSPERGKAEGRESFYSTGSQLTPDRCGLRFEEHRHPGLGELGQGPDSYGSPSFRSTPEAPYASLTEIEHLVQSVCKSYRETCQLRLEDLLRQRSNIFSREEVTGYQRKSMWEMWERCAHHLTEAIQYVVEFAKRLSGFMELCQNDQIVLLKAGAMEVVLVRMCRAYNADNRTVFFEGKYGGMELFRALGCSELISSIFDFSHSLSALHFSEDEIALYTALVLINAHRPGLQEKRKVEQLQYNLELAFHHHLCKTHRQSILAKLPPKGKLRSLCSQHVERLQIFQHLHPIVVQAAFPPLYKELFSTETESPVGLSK
Outline: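 Luminescence (One-Glo, 30 min RT) measured 16 h after compound addition and doxycycline induction at 37C. Reporter: RORE-luciferase under TET-inducible ROR-gamma in CHO cells.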

[7] = target: Arylsulfatase A (Homo sapiens) (UniProt P15289); assay: qHTS screen for enhancers of Arylsulfatase A (ASA1): LOPAC Validation Assay (AID 720538; active = well fitted curve in the direction sought with a large enough effect; an effect the other way counts as inactive or inconclusive)
Chain of Arylsulfatase A (Homo sapiens) (P15289 whole entry, looked up): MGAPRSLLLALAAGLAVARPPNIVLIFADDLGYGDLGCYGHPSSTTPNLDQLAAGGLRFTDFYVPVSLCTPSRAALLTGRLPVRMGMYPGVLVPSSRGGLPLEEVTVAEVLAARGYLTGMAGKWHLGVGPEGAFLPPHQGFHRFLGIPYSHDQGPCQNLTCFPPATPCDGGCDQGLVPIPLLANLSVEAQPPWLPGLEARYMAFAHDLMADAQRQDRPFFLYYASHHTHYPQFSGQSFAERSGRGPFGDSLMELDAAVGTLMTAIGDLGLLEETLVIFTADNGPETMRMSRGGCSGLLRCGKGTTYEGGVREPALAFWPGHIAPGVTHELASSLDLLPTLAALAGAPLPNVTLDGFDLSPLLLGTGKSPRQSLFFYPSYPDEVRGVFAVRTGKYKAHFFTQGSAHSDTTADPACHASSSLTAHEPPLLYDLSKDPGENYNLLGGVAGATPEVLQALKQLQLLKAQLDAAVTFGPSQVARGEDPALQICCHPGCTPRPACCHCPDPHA
Outline: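 SV40-transformed fibroblasts from an MLD patient (ASA-I179S) were treated with compound for 48 h at 37 C. They were then lysed with 0.5 mM pNCS substrate (final) for 14 h at room temperature and stopped with NaOH; signal read by fluorescence (Ex 525/Em 598 nm), with increase denoting enhanced activity.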

[8] = qHTS for compounds that reverse cellular toxicity of Amyloid beta (A-beta) peptide in yeast: LOPAC Validation Assay (AID 720559; active = well fitted curve in the direction sought with a large enough effect; an effect the other way counts as inactive or inconclusive)
Outline: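 Yeast expressing toxic A-beta grown with pinned compounds at 30 C for 48 hr. Growth measured as absorbance at 600 nm; data normalized to DMSO and to an equimolar FeCl3/clioquinol mixture as positive control.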

[9] = qHTS for Activators of Parkin Expression: LOPAC Validation Assay (NLuc Reporter) (AID 720572; active = well fitted curve in the direction sought with a large enough effect; an effect the other way counts as inactive or inconclusive)
Outline: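 Compound effects on Parkin promoter activity were measured as NanoLuc luminescence after 24 h at 37 C. The neuronal reporter line also carried FLuc, which was read first. LOPAC compounds were tested at 7 concentrations, with normalization to DMSO (0%) and positive control (100%).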

[10] = target: Hexokinase-4 (Homo sapiens) + Glucokinase regulatory protein (Homo sapiens) (UniProt P35557+Q14397); assay: qHTS assay for inhibitors of recombinant human GCK-GKRP interaction: ADP-Glo assay (AID 743206; active = well fitted curve in the direction sought with a large enough effect; an effect the other way counts as inactive or inconclusive)
Chain of Hexokinase-4 (Homo sapiens) + Glucokinase regulatory protein (Homo sapiens) (P35557 whole entry, looked up): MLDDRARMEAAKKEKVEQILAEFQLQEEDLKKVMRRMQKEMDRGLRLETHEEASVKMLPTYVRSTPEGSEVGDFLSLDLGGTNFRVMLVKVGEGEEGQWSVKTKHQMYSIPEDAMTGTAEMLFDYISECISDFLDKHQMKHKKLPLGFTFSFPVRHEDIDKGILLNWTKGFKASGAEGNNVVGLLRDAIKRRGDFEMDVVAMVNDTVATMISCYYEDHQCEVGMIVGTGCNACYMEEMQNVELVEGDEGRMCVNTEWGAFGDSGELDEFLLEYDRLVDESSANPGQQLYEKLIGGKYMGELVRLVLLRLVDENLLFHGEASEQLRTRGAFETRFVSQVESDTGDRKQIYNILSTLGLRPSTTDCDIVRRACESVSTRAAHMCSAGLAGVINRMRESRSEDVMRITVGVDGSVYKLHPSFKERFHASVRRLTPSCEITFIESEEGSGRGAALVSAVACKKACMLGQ
Chain of Hexokinase-4 (Homo sapiens) + Glucokinase regulatory protein (Homo sapiens) (Q14397 whole entry, looked up): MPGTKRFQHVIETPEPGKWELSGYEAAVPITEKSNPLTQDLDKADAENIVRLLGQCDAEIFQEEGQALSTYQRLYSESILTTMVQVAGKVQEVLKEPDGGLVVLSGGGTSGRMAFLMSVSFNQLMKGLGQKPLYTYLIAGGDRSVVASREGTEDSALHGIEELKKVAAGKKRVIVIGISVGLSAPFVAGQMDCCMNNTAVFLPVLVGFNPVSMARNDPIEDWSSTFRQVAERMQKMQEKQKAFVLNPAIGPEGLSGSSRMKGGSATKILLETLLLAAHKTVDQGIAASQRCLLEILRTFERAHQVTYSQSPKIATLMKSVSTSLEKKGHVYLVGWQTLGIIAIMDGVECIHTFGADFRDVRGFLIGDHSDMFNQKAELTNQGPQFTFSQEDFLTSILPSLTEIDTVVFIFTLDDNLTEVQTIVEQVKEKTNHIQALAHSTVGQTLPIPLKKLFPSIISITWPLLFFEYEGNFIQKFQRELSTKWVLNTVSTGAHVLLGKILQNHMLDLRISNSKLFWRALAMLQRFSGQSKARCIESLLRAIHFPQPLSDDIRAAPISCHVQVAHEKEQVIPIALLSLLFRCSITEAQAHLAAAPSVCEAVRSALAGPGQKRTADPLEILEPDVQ
Outline: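 Pin-transferred compounds meet a 15 nM GST-GCK/15 nM FLAG-GKRP/2 uM S6P mix (dispense concentrations). ATP is then added to 0.4 mM final with 5 mM glucose, and the reaction runs 60 min at room temperature. ADP is quantified luminescently.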

In the case of `CC(NC(=O)Cc1cc(F)cc(F)c1)C(=O)NC(C(=O)OC(C)(C)C)c1ccccc1` (stereo not drawn), the Potency [1] is reported as “inactive” and the outcome [2] is reported as “inactive”.
With `CCCCC(CC)COC(=O)CC(C(=O)OCC(CC)CCCC)S(=O)(=O)O` (stereo not drawn) the outcome [3] was “inactive” and the max response [4] was -6.73%.
For `NC(=O)Nc1cc(-c2ccc(CN3CCOCC3)c(F)c2)sc1C(=O)N[C@H]1CCCNC1`, the Potency [1] was 0.2 nM (active) and the outcome [2] was “inactive”.
With `CC1=C(/C=C/C(C)=C/C=C/C(C)=C/CO)C(C)(C)CCC1` the max response [4] was -15.5% and 5.78%.
For `O=S(=O)(O)O`, the outcome [3] was “inactive”, the outcome [5] was “inactive” and the max response [4] was -6.94% and 4.69%.
For `CC1=CCC(C(C)(C)O)CC1` (stereo not drawn), the outcome [3] was “inactive” and the max response [4] was 3.37%.
With `C[C@@H]1CCN(C(=O)CC#N)C[C@@H]1N(C)c1ncnc2[nH]ccc12` the outcome [2] was “inactive”.
With `CCCCC/C=C\C/C=C\CCCCCCCC(=O)O` the outcome [6] was “inactive”, the outcome [3] was “inactive” and the outcome [5] was “inactive”. For the same compound, the max response [4] was -8.45% and -16.5%.
With `CN1Cc2c(N)cccc2C(c2ccccc2)C1` (stereo not drawn) the outcome [7] was “inactive”, the outcome [8] was “inactive” and the outcome [9] was “inactive”. For the same compound, the outcome [10] was “inactive”.
With `CC[C@@H](C(=O)O)C1CC[C@H](C)C([C@@H](C)[C@H](O)[C@H](C)C(=O)[C@H](CC)C2O[C@]3(C=C[C@@H](O)[C@]4(CC[C@@](C)(C5CC[C@](O)(CC)[C@H](C)O5)O4)O3)[C@H](C)C[C@@H]2C)O1` (stereo partly drawn) the Potency [1] was “inactive” and the outcome [2] was “inactive”.
For `CN(NC(=O)CC(=O)NN(C)C(=S)c1ccccc1)C(=S)c1ccccc1`, the Potency [1] was “inactive” and the outcome [2] was “inactive”.
In the case of `CC(C)=O`, the outcome [6] is reported as “inactive”, the outcome [3] is reported as “inactive” and the outcome [5] is reported as “inactive”. For the same compound, the max response [4] was -3.47%.
For `O=CCCCC=O`, the outcome [3] was “inactive” and the max response [4] was -17.7%.
With `O=C(O)CC/C=C\CC[C@H]1[C@@H](N2CCCCC2)[C@@H](O)C[C@@H]1OCc1ccc(-c2ccccc2)cc1` the Potency [1] was “inactive” and the outcome [2] was “inactive”.
For `CCOc1ccc2c(c1)C(C)=CC(C)(C)N2`, the outcome [6] was “inactive”, the outcome [5] was “inactive” and the max response [4] was -1.53% and -25.3%.
With `CNC1CCN(C(Cc2cccc(-c3ccncc3)c2)C(=O)c2sc3c(F)ccc(F)c3c2Cl)CC1` (stereo not drawn) the Potency [1] was “inactive” and the outcome [2] was “inactive”.
